Screening results deposited in PubChem by The Scripps Research Institute Molecular Screening Center.
PRMT1 inh: PRMT1 methyltransferase inhibitors, primary screen, biochemical, fluorescence polarization; actives 1.3% (n = 370,000); Protein arginine N-methyltransferase 1 (Homo sapiens), Q99873; inhibition, % at 2.79 µM; AID 652257, 2013; recombinant PRMT1, activity-based probe fluorescence polarization;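 active means inhibition above about 21% made by adding two undisclosed values, limit read from the data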
LEDGF integ inh: blockers of LEDGF/p75-dependent integrase strand transfer – biochemical, TR-FRET, high throughput, primary screen. TR-FRET IN-LEDGF/p75 DNA integration, Eu/Cy5. inhibition, % at 3.7 µM. actives 0.64% (n = 370,000);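 active means inhibition above the screen-wide mean plus 3 SD, cut at about 13% in these data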;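 further: signal is the Cy5 over europium emission ratio at 671 and 618 nm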
MBD2 DNA inh: inhibitors of MBD2 binding to methylated DNA, primary screen, biochemical, TR-FRET, DNA-binding domain, human | inhibition, % at 4.4 µM | MBD2 binding to methylated oligonucleotide | Methyl-CpG-binding domain protein 2 (Homo sapiens), Q9UBB5 | actives 0.31% (n = 370,000); in the data active means inhibition above about 13%
ABHD5-PLIN5 inh: ABHD5-PLIN5 interaction inhibitors, primary screen, cell lysate, split luciferase complementation, luminescence; Perilipin-5 (Homo sapiens) + 1-acylglycerol-3-phosphate O-acyltransferase ABHD5 (Homo …; Split G. princeps luciferase complementation, 4 h; inhibition, % at 4 µM; actives 0.78% (n = 360,000); AID 602281, 2012;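 active means inhibition above the mean inhibition across every tested compound plus 3 SD, cut at about 22% in these data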
rCAG RNA binder: binders of r(CAG) RNA repeats, primary screen, biochemical, fluorescence | r(CAG) RNA repeat, TO-PRO-1 dye displacement fluorescence | inhibition, % at 3 µM | actives 1.3% (n = 370,000) | AID 651821, 2012;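 active means inhibition above the plate cutoff, the mean of all test compounds on that plate plus 3 SD, cut at about 35% in these data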;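 further: higher means more dye released from RNA so lower well fluorescence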
UHRF1 binding: UHRF1 methylated DNA binding inhibitors, primary screen, counter-screen for MBD2 inhibitor project, biochemical, TR-FRET, human UHRF1, single concentration | AID 687016, 2013 | E3 ubiquitin-protein ligase UHRF1 (Homo sapiens), Q96T88 | actives 0.75% (n = 370,000) | UHRF1 binding to methylated oligo | inhibition, % at 4.4 µM; in the data active means inhibition above about 21%;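 further: UHRF1 SRA domain binding a hemimethylated CpG hairpin DNA probe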
Target sequence (Q96T88 whole entry, looked up, the tested form may be a part): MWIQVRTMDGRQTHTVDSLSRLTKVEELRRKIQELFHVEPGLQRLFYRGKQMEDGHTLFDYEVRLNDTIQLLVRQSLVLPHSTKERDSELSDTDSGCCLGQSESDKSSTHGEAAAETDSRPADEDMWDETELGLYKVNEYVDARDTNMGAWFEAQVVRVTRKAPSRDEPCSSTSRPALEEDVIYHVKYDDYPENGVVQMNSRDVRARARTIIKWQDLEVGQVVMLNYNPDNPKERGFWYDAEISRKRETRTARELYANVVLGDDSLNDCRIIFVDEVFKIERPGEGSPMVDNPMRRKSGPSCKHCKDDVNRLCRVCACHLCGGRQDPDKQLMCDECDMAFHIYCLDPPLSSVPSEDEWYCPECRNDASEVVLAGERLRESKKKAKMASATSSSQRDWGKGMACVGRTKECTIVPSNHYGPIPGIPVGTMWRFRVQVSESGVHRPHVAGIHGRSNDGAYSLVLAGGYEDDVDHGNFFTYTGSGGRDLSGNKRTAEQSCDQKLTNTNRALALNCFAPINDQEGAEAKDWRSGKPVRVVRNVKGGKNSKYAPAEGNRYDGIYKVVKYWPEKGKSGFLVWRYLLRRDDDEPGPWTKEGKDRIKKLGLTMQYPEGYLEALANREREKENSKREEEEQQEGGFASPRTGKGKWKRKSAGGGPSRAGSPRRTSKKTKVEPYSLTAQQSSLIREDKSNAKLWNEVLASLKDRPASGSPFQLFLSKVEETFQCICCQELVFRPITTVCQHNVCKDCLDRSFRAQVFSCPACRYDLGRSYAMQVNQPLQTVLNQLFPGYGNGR
PRMT1 inh conf: PRMT1 methyltransferase inhibitors, confirmation, biochemical, fluorescence polarization, triplicate; shares compounds with PRMT1 inh; recombinant His-PRMT1, activity-based probe fluorescence polarization; inhibition, % at 2.79 µM; actives 42% (n = 3,300); AID 687036, 2013;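 active means mean inhibition across replicates above the hit cutoff derived for the earlier primary screen, cut at about 22% in these data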
A number is an active result; n = inactive; x = no result given. Compounds with a hit are over-represented: about 4.1% of the library has one in this group of screens.

SMILES | PRMT1 inh | LEDGF integ inh | MBD2 DNA inh | ABHD5-PLIN5 inh | rCAG RNA binder | UHRF1 binding | PRMT1 inh conf
O=C(NN=Cc1c(O)ccc2ccccc12)c1ccc2c(c1)OCO2 | n | n | n | n | n | n | x
COc1ccc(C2C3=C(N=C4SCC(=O)N42)c2ccccc2CC3)cc1OC (centres undefined) | 54 | n | n | n | n | n | n
O=c1[nH]c2cc3c(cc2cc1CN(Cc1ccccc1)Cc1nnnn1Cc1ccco1)OCCO3 | 52 | 16 | n | 34 | n | n | n
Cc1ccc(O)c(C(C)c2c[nH]c3ccccc23)c1 (centres undefined) | n | n | n | x | n | n | x
CC1=C(SCCC#N)S/C(=C2\SC(C)=C(SCCC#N)S2)S1 | 71 | n | n | n | n | n | 47
COc1ccc(N2CCN(C(=O)c3cc(N4C(=O)C5C6CCC(C6)C5C4=O)ccc3Cl)CC2)cc1 (centres undefined) | 36 | n | n | n | n | n | n
Nn1c(SCC(=O)Nc2cccc3ccccc23)nnc1-c1n[nH]c2c1CCC2 | n | n | n | x | n | n | x
CCOC(=O)c1csc(NC(=O)C2CCCN(S(=O)(=O)c3ccccc3[N+](=O)[O-])C2)n1 (centres undefined) | n | n | n | x | n | n | x
CCN=C1SC(C(=O)NCCc2ccccc2)CC(=O)N1CC (centres undefined) | 39.0 | n | n | n | n | n | n
CCOC(=O)c1ccc(NC(=O)CSCc2ccco2)cc1 | 82 | n | n | n | n | n | 84
CCCCOCCCNC(=O)C[C@@H]1C(=O)N(CCc2ccc(Cl)cc2)C2=CCCC[C@]21C(=O)OCC | n | n | n | x | n | n | x
O=C(CSc1nc2cc(S(=O)(=O)N3CCOCC3)ccc2o1)Nc1c(F)cccc1F | 54 | n | n | n | n | n | 47
CC(C)c1nnc(SCC(=O)NCCC2=CCCCC2)n1N | 34 | n | n | n | n | n | 39
CCNC(=O)OC[C@H]1O[C@H](C#Cc2ccc(C(C)(C)C)cc2)C=C[C@H]1OC(C)=O | n | n | n | x | n | n | x
Cc1ccc(C(=O)C=CC=Cc2ccccc2)cc1 | n | n | n | n | n | n | x
CCN(C(=O)c1cccc2c1-c1ccccc1C2=O)c1ccccc1 | n | n | n | x | n | n | x
O=C1c2ccccc2C(=O)N1SC1CCCCC1 | 63 | n | n | n | n | n | 73
O=S1(=O)c2ccc(N3CCN(Cc4ccccc4F)CC3)cc2Oc2ccccc2CN1Cc1cn(Cc2cccc(C(F)(F)F)c2)nn1 | n | n | n | x | n | n | x
COc1cc(-c2cc(=O)c3ccc(O)cc3o2)cc(OC)c1OC | n | n | n | n | n | n | x
CN(C(=O)[C@@H](Cc1ccccc1)NC(=O)[C@H]1O[C@@H](n2ccc(=O)[nH]c2=O)[C@H](O)[C@@H]1O)C1CCCCC1 | n | n | n | x | n | n | x
O=C(Nc1cccc(S(=O)(=O)N2CCCC2)c1)c1ccncc1 | n | n | n | n | n | n | x
CN1C(=O)CC(N2CCC(c3nc4ccccc4[nH]3)CC2)C1=O (centres undefined) | n | n | n | n | n | n | x
Brc1ccc(C2=CSC3=NCCN23)cc1 | 30 | n | n | n | n | n | n
CCOc1cc(/C=C2\SC(=N)N(c3nonc3N)C2=O)ccc1OCC(N)=O | n | n | n | n | n | n | x
CCO[C@H]1OC(C(N)=O)=C[C@@H](c2ccccc2)[C@@H]1CCCO | 73.1 | n | n | n | n | n | n
SMILES | PRMT1 inh | LEDGF integ inh | MBD2 DNA inh | ABHD5-PLIN5 inh | rCAG RNA binder | UHRF1 binding | PRMT1 inh conf
O=C(NCc1ccncc1)C1Cc2c(-c3ccc4c(c3)OCO4)ccnc2O1 (centres undefined) | 40 | n | n | n | n | n | n
CCOC(=O)c1c(C)nsc1NCc1ccccc1 | 28 | n | n | n | n | n | n
Cc1ccc(CSc2ccc(-c3ccco3)nn2)cc1 | 33 | n | n | n | n | n | n
O=C(CSc1nnc(-c2ccc(Cl)cc2)n1-c1ccccc1)Nc1ccc2c(c1)OCCO2 | n | n | n | x | n | n | x
CCOc1ccc(CCNC(=O)c2ccccn2)cc1OCC | n | n | n | x | x | n | x
COc1ccccc1NC(=O)CSC1=NC(=O)C(NC(C)=O)C(=O)N1 (centres undefined) | 25 | n | n | n | n | n | n
CCC(=O)/C=C1/Sc2ccccc2N1CC | 29 | n | n | n | n | n | 27
CCN=C1SC(CC(=O)NCc2ccccc2)C(=O)N1CC (centres undefined) | 78.4 | n | n | n | n | n | n
O=c1[nH]c2cc3c(cc2cc1CN(Cc1cccs1)Cc1nnnn1Cc1ccco1)OCCO3 | 58 | n | n | n | n | n | 33
CC(=O)c1ccc(NCCCN2CCC(C(O)(c3ccccc3)c3ccccc3)CC2)cc1 | n | n | n | x | n | n | x
O=c1nc2ccc(Cl)cn2c2ccc(S(=O)(=O)N3CCOCC3)cc12 | n | n | n | n | n | n | x
CN1Cc2c(N)cccc2C(c2ccccc2)C1 (centres undefined) | 44 | n | n | n | n | n | n
C[C@@H]1COc2cc(N3CCSCC3)ccc2S(=O)(=O)N1C | n | n | n | x | n | n | x
O=C(CSC1=NC2(CCCCCC2)N=C1c1ccccc1)Nc1ccc2c(c1)OCCO2 | n | n | n | n | n | n | x
CC(=O)Nc1ccc(NC(=O)COC(=O)c2ccccc2SCC(=O)N2CCCC2)cc1 | 29 | n | n | n | n | n | 24
CCOc1ccc(C(=S)N2CCN(C)CC2)cc1 | 28 | n | n | n | n | n | 33
Nc1c(C(=O)c2ccc(Cl)cc2)sc2nsc(SCCN3CCOCC3)c12 | n | n | n | n | n | n | x
CC1(C)SCC(C(=O)O)N1C=O (centres undefined) | 26 | n | n | n | n | n | n
COc1ccc(CN2CN3Cc4cc(OC)ccc4C3CS2(=O)=O)cc1 (centres undefined) | n | n | n | x | n | n | x
COc1cccc(-c2nnc(NC(=O)c3ccc(S(=O)(=O)N4CCOCC4)cc3)o2)c1 | x | x | x | n | x | x | x
